{"source": "PubChem BioAssay AID2322", "about": "(Broad Institute, 2010)", "note": "Hit rate of the full screen: of about 27,000 compounds, about 120 (0.44%) were called active. No stated cut-off is given here; in the data, active means inhibition above about 20%; inconclusive means no clear call, values can overlap the other calls; inactive means below that. The full list was thinned out, with actives kept by preference.", "data": [{"biological_target": "Serine/threonine-protein kinase 33 (Homo sapiens) (UniProt Q9BYT3)", "sequence (Q9BYT3 whole entry, looked up)": "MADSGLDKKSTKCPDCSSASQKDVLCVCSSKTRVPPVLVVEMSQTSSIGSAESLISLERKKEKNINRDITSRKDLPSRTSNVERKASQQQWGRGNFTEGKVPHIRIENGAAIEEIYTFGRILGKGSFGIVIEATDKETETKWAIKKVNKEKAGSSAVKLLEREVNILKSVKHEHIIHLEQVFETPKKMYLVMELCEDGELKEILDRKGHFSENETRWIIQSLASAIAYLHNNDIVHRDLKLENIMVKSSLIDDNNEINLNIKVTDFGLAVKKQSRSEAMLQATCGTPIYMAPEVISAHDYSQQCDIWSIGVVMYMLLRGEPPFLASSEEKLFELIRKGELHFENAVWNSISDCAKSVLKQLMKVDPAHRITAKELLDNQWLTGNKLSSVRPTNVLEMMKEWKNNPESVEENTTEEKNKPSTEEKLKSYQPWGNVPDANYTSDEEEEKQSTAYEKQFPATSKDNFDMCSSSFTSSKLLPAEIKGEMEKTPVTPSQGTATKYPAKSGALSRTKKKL", "assay": "STK33 kinase inhibitors, primary screen, biochemical, luminescence, ADP-Glo, MBP substrate (AID 2322)", "conditions": "at 12.5 µM, active compounds read high", "values": [{"molecule": "Cc1noc(C)c1NC(=O)Nc1ccc2c(c1)C(=O)N([C@H](C)CO)C[C@H](C)[C@@H](CN(C)Cc1ccc3c(c1)OCO3)OCCCC[C@@H](C)O2", "inhibition": "-1.44% (inactive)"}, {"molecule": "C[C@H](CO)N1C[C@H](C)[C@@H](CN(C)S(=O)(=O)c2ccc(F)cc2)OCc2cnnn2CCCC1=O", "inhibition": "3.05% (inactive)"}, {"molecule": "Cc1ccc(OCC(=O)Nc2cccc(NC(=O)c3ccco3)c2)cc1C", "inhibition": "3.45% (inactive)"}, {"molecule": "Cc1ccc(NC(=O)COc2ccccc2C)c([N+](=O)[O-])c1", "inhibition": "0.544% (inactive)"}, {"molecule": "CN(CC(=O)Nc1ccc(Br)cc1)S(=O)(=O)c1ccc2ccccc2c1", "inhibition": "-0.268% (inactive)"}, {"molecule": "CCCC(O)C#Cc1cnc2c(c1)C(=O)N([C@H](C)CO)C[C@H](C)[C@H](CN(C)S(=O)(=O)c1ccc(C#N)cc1)O2", "note": "(some centres not stated)", "inhibition": "2.14% (inactive)"}, {"molecule": "Cc1ccc(-c2ccc(CCC(=O)O)n2-c2ccc(C(N)=O)cc2)cc1", "inhibition": "-3.89% (inactive)"}, {"molecule": "COc1ccc(N(C(C)C(=O)Nc2cccc(Br)c2)S(C)(=O)=O)cc1", "note": "(configuration not stated)", "inhibition": "-0.0651% (inactive)"}, {"molecule": "COc1ccc(N(CC(=O)Nc2ccc(F)c(F)c2)S(C)(=O)=O)cc1OC", "inhibition": "0.788% (inactive)"}, {"molecule": "O=C(CSc1nnc(-c2ccccc2Cl)n1-c1ccccc1)Nc1ccc([N+](=O)[O-])cc1", "inhibition": "1.7% (inactive)"}, {"molecule": "COc1ccc(C(=O)N(Cc2nc(-c3ccccc3)no2)C(C)C)cc1[N+](=O)[O-]", "inhibition": "-9.54% (inactive)"}, {"molecule": "CCn1c(SCC(=O)c2ccc(OC)cc2)nnc1-c1ccccc1F", "inhibition": "-0.529% (inactive)"}, {"molecule": "Cc1nc2ccccc2n1CC(O)COc1ccc(C2C=CCC2)cc1", "note": "(configuration not stated)", "inhibition": "-1.35% (inactive)"}, {"molecule": "COc1ccc(-c2cc(C(F)(F)F)n3nc(C(=O)NCCCN4CCOCC4)cc3n2)cc1OC", "inhibition": "-3.3% (inactive)"}, {"molecule": "COc1cc(OC)c(NC(=O)CSc2nnc(-c3ccncc3)n2-c2ccccc2)cc1Cl", "inhibition": "-1.55% (inactive)"}, {"molecule": "Cc1noc(C)c1NC(=O)Nc1ccc2c(c1)C(=O)N([C@H](C)CO)C[C@H](C)[C@@H](CN(C)C(=O)Nc1ccc(C(F)(F)F)cc1)O2", "inhibition": "3.9% (inactive)"}, {"molecule": "COc1ccc(N(CC(=O)Nc2cccnc2)S(C)(=O)=O)c(OC)c1", "inhibition": "1.05% (inactive)"}, {"molecule": "CCOc1ccccc1NC(=O)C1C(C(=O)O)C2C=CC1C21CC1", "note": "(configuration not stated)", "inhibition": "-4.9% (inactive)"}, {"molecule": "Cc1ccc(NC(=O)CSc2ncnc3sc(C)c(C)c23)cc1", "inhibition": "5.19% (inactive)"}, {"molecule": "CCc1cc(C(=O)OC)c(NC(=O)CC2Sc3ccc(C(F)(F)F)cc3NC2=O)s1", "note": "(configuration not stated)", "inhibition": "26.1% (active)"}, {"molecule": "COc1ccc(/C=C/C(=O)O[C@@H]2[C@@H](OC(=O)/C=C/c3ccc(OC)cc3)[C@H](C)O[C@@H](O[C@H]3[C@@H]4C=CO[C@@H](O[C@@H]5O[C@H](CO)[C@@H](O)[C@H](O)[C@H]5O)[C@@H]4[C@@]4(CO)O[C@@H]34)[C@@H]2OC(C)=O)cc1", "inhibition": "-0.911% (inactive)"}, {"molecule": "COC(=O)c1cc(NC(=O)Cc2ccccc2[N+](=O)[O-])ccc1Cl", "inhibition": "1.83% (inactive)"}, {"molecule": "C[C@H]1CN([C@@H](C)CO)C(=O)CCCn2cc(nn2)CO[C@@H]1CN(C)S(=O)(=O)c1ccc(-c2ccccc2)cc1", "inhibition": "-9.48% (inactive)"}, {"molecule": "CC(=O)Nc1ccc(S(=O)(=O)NC2(C(F)(F)F)C(=O)N(Cc3ccc(F)cc3)C3=C2C(=O)CC(C)(C)C3)cc1", "note": "(configuration not stated)", "inhibition": "-0.346% (inactive)"}, {"molecule": "Cc1ccc2oc3c(c(=O)c2c1)C(c1ccc([N+](=O)[O-])cc1)N(CCCN1CCOCC1)C3=O", "note": "(configuration not stated)", "inhibition": "-0.738% (inactive)"}, {"molecule": "COc1ccccc1CC(=O)Nc1ccc(-c2nnc(-c3ccc(C)cc3)o2)cc1", "inhibition": "6.73% (inactive)"}, {"molecule": "COC(=O)c1ccccc1NC(=O)CSc1n[nH]c(-c2ccncc2)n1", "inhibition": "2.87% (inactive)"}, {"molecule": "O=c1[nH]nc(-c2ccc(NCc3cccnc3)c([N+](=O)[O-])c2)c2ccccc12", "inhibition": "0.832% (inactive)"}, {"molecule": "O=C(NCc1ccccn1)c1ccccc1C(=O)c1ccccc1", "inhibition": "-3.58% (inactive)"}, {"molecule": "CN(CC(=O)Nc1c(F)cccc1F)S(=O)(=O)c1ccc(Cl)cc1", "inhibition": "0.176% (inactive)"}, {"molecule": "Cc1ccnc(NC(c2cccc(Br)c2)c2ccc3ccc(C)nc3c2O)c1", "note": "(configuration not stated)", "inhibition": "-1.5% (inactive)"}, {"molecule": "Cc1ccccc1OCC(=O)Nc1cc(-c2nc3ccccc3s2)c(Cl)cc1Cl", "inhibition": "-0.293% (inactive)"}, {"molecule": "Cc1ccc(CN(C)C[C@H]2OCc3cn(nn3)CCCC(=O)N([C@@H](C)CO)C[C@H]2C)cc1", "inhibition": "3.49% (inactive)"}, {"molecule": "C=CCn1c(SCc2nc3ccccc3[nH]2)nnc1-c1cccc(C)c1", "inhibition": "-1.59% (inactive)"}, {"molecule": "Cc1cccc(C)c1NC(=O)CSc1nc(O)cc(=O)[nH]1", "inhibition": "-1.7% (inactive)"}, {"molecule": "COc1cc2c(cc1NC(=O)CN(C)S(=O)(=O)c1ccc(Br)cc1)oc1ccccc12", "inhibition": "-2.44% (inactive)"}, {"molecule": "Cc1ccc(-n2c(SCC(=O)Nc3cccc(C)c3C)nc3ccccc3c2=O)cc1", "inhibition": "-0.698% (inactive)"}, {"molecule": "CS(=O)(=O)N(CC(=O)NC1CC1)c1ccc(Cl)c(C(F)(F)F)c1", "inhibition": "-1.46% (inactive)"}, {"molecule": "O=C(CSc1nc2c(c(C(F)(F)F)n1)CCCC2)N1c2ccccc2Sc2ccccc21", "inhibition": "2.75% (inactive)"}, {"molecule": "Cc1ccc(-c2nnc(Nc3ccc(C(=O)N(C)C)cc3)c3ccccc23)cc1S(N)(=O)=O", "inhibition": "1.54% (inactive)"}, {"molecule": "COC(=O)c1ccc(NC(=O)CN(c2ccc(C)c(Cl)c2)S(C)(=O)=O)cc1", "inhibition": "-2.86% (inactive)"}, {"molecule": "C[C@H](CO)N1C[C@H](C)[C@H](CN(C)S(=O)(=O)c2ccc(Cl)cc2)Oc2ccc(NC(=O)C3CCCCC3)cc2C1=O", "inhibition": "5.34% (inactive)"}, {"molecule": "Cc1cc(C)cc(NC(=O)CSc2nnc(-c3ccncc3)n2-c2ccccc2)c1", "inhibition": "-3.15% (inactive)"}, {"molecule": "Cc1ccc(NC(=O)CCCN2C(=O)c3ccccc3C2=O)cc1", "inhibition": "0.883% (inactive)"}, {"molecule": "CS(=O)(=O)N(CC(=O)Nc1ccc2ccccc2c1)c1cc(Cl)c(Cl)cc1Cl", "inhibition": "0.303% (inactive)"}, {"molecule": "CCn1c(SCC(=O)Nc2ccc3c(c2)OCCO3)nnc1-c1ccncc1", "inhibition": "0.907% (inactive)"}, {"molecule": "O=C(CSc1nnc(-c2cccs2)n1-c1ccccc1Cl)Nc1cccc(C(=O)O)c1", "inhibition": "-0.392% (inactive)"}, {"molecule": "C[C@@H]1CN([C@@H](C)CO)C(=O)CCCn2cc(nn2)CO[C@@H]1CN(C)S(=O)(=O)c1cccc(F)c1", "inhibition": "-2.04% (inactive)"}, {"molecule": "Cc1ccc(N(C(C)C(=O)Nc2ccc(F)c(Cl)c2)S(C)(=O)=O)cc1C", "note": "(configuration not stated)", "inhibition": "-3.25% (inactive)"}, {"molecule": "COc1cc(-c2nc3ccccc3s2)ccc1OCC(=O)Nc1ccc(C)cc1", "inhibition": "1.24% (inactive)"}, {"molecule": "COc1ccccc1NC(=O)c1c(NC(=O)c2cccnc2)sc(C)c1C", "inhibition": "4.55% (inactive)"}, {"molecule": "O=C(CN1CCCC1)Nc1sc2c(c1C(=O)Nc1ccccc1)CCCC2", "inhibition": "-1.02% (inactive)"}, {"molecule": "Cc1cc(C)c2oc(-c3cccc(NC(=O)COc4ccc(Br)cc4)c3C)nc2c1", "inhibition": "5.61% (inactive)"}, {"molecule": "C[C@H]1CN([C@@H](C)CO)C(=O)c2cc(NC(=O)CCN3CCOCC3)ccc2O[C@@H]1CN(C)C(=O)Nc1ccc(C(F)(F)F)cc1", "inhibition": "-0.787% (inactive)"}, {"molecule": "COc1cccc(-c2cnc3c(c2)C(=O)N([C@H](C)CO)C[C@H](C)[C@H](CN(C)Cc2ccncc2)O3)c1", "inhibition": "-1.09% (inactive)"}, {"molecule": "C[C@H]1CN([C@@H](C)CO)C(=O)CCCn2nncc2CO[C@H]1CN(C)Cc1ccc2c(c1)OCO2", "inhibition": "5.15% (inactive)"}, {"molecule": "CNC[C@H]1OCc2cnnn2CCCC(=O)N([C@H](C)CO)C[C@@H]1C", "inhibition": "2.08% (inactive)"}, {"molecule": "Cc1ccc(S(=O)(=O)N(C)C[C@@H]2Oc3ccc(NC(=O)Nc4ccc(F)cc4)cc3C(=O)N([C@H](C)CO)C[C@@H]2C)cc1", "inhibition": "-2.65% (inactive)"}, {"molecule": "CCOC(=O)C(C)Sc1ncnc2c1sc1nc(N3CCOCC3)c3c(c12)CC(C)(C)OC3", "note": "(configuration not stated)", "inhibition": "-0.767% (inactive)"}, {"molecule": "Cn1c(=O)c2c(nc(SCC(=O)NC(C)(C)C)n2Cc2ccccc2F)n(C)c1=O", "inhibition": "-1.84% (inactive)"}, {"molecule": "Cc1cc(C)cc(OCC(=O)Nc2cccc(-c3nnc(-c4ccccc4)o3)c2)c1", "inhibition": "4.59% (inactive)"}, {"molecule": "Cc1ccc(-c2nc(S(=O)(=O)c3ccc(Br)cc3)c(SCC(N)=O)o2)cc1", "inhibition": "4.38% (inactive)"}, {"molecule": "Cc1nn(CC(=O)NCc2ccccn2)c(C)c1[N+](=O)[O-]", "inhibition": "-1.47% (inactive)"}, {"molecule": "COC(=O)c1cc(OC)c(OC)cc1NC(=O)COc1ccc(Cl)cc1", "inhibition": "-1.45% (inactive)"}, {"molecule": "C[C@@H]1CN([C@H](C)CO)C(=O)Cc2cc(NS(C)(=O)=O)ccc2O[C@@H]1CN(C)C(=O)Nc1ccc2c(c1)OCO2", "inhibition": "1.61% (inactive)"}, {"molecule": "Cc1nnc2sc(-c3cccc(NC(=O)C(C)Oc4ccc(Cl)cc4Cl)c3)nn12", "note": "(configuration not stated)", "inhibition": "1.75% (inactive)"}, {"molecule": "COC(=O)c1sccc1NC(=O)COc1cc(C)ccc1Cl", "inhibition": "6.51% (inactive)"}, {"molecule": "COC(=O)c1ccc(NC(=O)CSc2nc(-c3ccccc3)cc(=O)[nH]2)cc1", "inhibition": "4.41% (inactive)"}, {"molecule": "COc1ccc(NC(=O)CSc2nnc(-c3ccc(Br)cc3)n2C)cc1", "inhibition": "-2.11% (inactive)"}, {"molecule": "COc1cccc(NC(=O)CCC(=O)O)c1", "inhibition": "-2.64% (inactive)"}, {"molecule": "CN(CC(=O)Nc1ccc(Cl)c(Cl)c1)S(=O)(=O)c1ccc2ccccc2c1", "inhibition": "0.105% (inactive)"}, {"molecule": "CCn1c(SCC(=O)Nc2cc(Cl)c(Cl)cc2Cl)nnc1-c1cc(Br)ccc1O", "inhibition": "-2.32% (inactive)"}, {"molecule": "O=C(CSc1nc2ccccc2s1)c1cc2ccccc2oc1=O", "inhibition": "-1.09% (inactive)"}, {"molecule": "COc1cc(/C=C2\\Oc3cc(O)cc(O)c3C2=O)ccc1O", "inhibition": "80.7% (active)"}, {"molecule": "C(=C\\c1nn2c(C3COc4ccccc4O3)nnc2s1)/c1ccccc1", "note": "(configuration not stated)", "inhibition": "-1.1% (inactive)"}, {"molecule": "c1ccc(-n2c(SCc3nc4ccccc4s3)nnc2-c2ccncc2)cc1", "inhibition": "1.5% (inactive)"}, {"molecule": "Cc1ccc2nc(-c3ccncc3)cc(C(=O)NCc3ccccn3)c2c1", "inhibition": "-5.08% (inactive)"}]}]}
